Compound activity (PubChem)
Hits are enriched below; roughly 4.2% of the tested compounds scored in any of these assays.
GAA850 FXN act = activators of GAA850 frataxin (FXN) promoter; hit rate 0.56% among 360,000; activation, % at 6 µM; HEK293 lucGAA850 FXN promoter luciferase reporter, 24 h; percent of 10 µM SAHA response; AID 540364;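 active means activation above the average of all compounds screened plus 3 SD, cutoff fixed separately per campaign, cut at about 7.5% in these data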;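 further: 0% = DMSO wells and 100% = 10 µM SAHA wells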
AHR act = activators of human aryl hydrocarbon receptor | AHR-responsive luciferase reporter cells, luminescence | activation, % at 5 µM | hit rate 2.5% among 320,000 | AID 2796; in the data active means activation above about 47%;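 further: 0% = vehicle wells and 100% = reference agonist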
esBAF inh = inhibitors of esBAF chromatin remodeling in mouse ES cells; reporter increase, % at 12.5 µM; AID 602393; hit rate 2% among 350,000; Bmi1-luciferase knock-in reporter, 24 h; 100% = twice the neutral-well signal; in the data active means activation above about 40%; inconclusive means no clear call, values can overlap the other calls;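 further: 0% = median of the plate's neutral control wells and 100% = double that signal; a rise in the Bmi1 reporter signal indicates esBAF inhibition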
Wnt bcat act = activators of Wnt/beta-catenin signaling; Wnt/beta-catenin reporter cell assay, activator, plate reader; activation, % at 9.35 µM; hit rate 1.2% among 300,000; in the data active means activation above about 30%, passing the limit was not always enough; inconclusive means no clear call, values can overlap the other calls;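 further: 0% = neutral control wells and 100% = positive control wells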
MITF act = increases MITF-driven TRPM1 promoter luciferase signal; activation, % at 12.5 µM; hit rate 0.75% among 300,000; SK-MEL-5 TRPM1-promoter luciferase, 24 h; % of positive control, neutral wells = 0;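 active means mean activation of at least 80% with every replicate also reaching 80%; inconclusive means mean reaches 80% but some replicate falls short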;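 further: 0% = neutral control wells and 100% = parthenolide positive control wells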
AHR act confirm = human AHR activation, confirmation. shares compounds with AHR act. human cells, AHR-responsive luciferase reporter, luminescence. AID 2845. hit rate 87% among 2,300. activation, % at 9 µM; in the data active means activation above about 49%;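 further: HepG2 hepatoma cells carrying a DRE-driven firefly luciferase reporter; 0% = vehicle wells and 100% = reference agonist wells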
PXR act counter = activates human PXR in AHR activator counter-screen. shares compounds with AHR act. cell-based PXR reporter, luciferase luminescence. activation, % at 11.6 µM. hit rate 88% among 2,300; in the data active means activation above about 11%;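 further: human hepatoma DPX-2 cells expressing full-length human PXR; 0% = DMSO and 100% = reference agonist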
Target sequence (O75469 whole entry, looked up): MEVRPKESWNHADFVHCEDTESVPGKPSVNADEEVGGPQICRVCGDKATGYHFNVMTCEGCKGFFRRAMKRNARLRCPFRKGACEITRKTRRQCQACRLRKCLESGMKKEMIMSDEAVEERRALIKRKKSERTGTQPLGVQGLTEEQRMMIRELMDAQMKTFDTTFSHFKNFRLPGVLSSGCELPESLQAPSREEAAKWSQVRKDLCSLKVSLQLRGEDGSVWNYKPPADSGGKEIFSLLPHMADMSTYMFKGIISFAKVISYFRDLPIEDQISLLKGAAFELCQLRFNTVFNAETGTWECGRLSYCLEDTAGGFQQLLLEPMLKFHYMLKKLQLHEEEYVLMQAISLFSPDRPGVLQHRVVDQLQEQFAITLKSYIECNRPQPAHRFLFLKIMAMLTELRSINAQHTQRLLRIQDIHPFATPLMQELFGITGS
An asterisk follows results filed as active; ? = inconclusive; / = no result shown.

SMILES	GAA850 FXN act	AHR act	esBAF inh	Wnt bcat act	MITF act	AHR act confirm	PXR act counter
COc1ccc(OC)c2sc(NC(=O)CCS(=O)(=O)c3ccccc3)nc12	4	115*	-3	-6	/	63*	24*
Cc1noc(C)c1NC(=O)N[C@@H]1CC[C@@H](CC(=O)N2CCCCC2)O[C@@H]1CO	/	/	0	/	/	/	/
C[C@H](CO)N1C[C@H](C)[C@@H](CN(C)S(=O)(=O)c2ccc(Cl)cc2)OCCCC[C@H](C)Oc2ccc(NC(=O)NC3CCCCC3)cc2C1=O	/	/	-4	/	/	/	/
O=C(Nc1ccccc1OCc1ccccc1)c1ccccc1Br	1	103*	6	-1	/	105*	43*
O=[N+]([O-])c1cc(-c2nc(-c3ccncc3)no2)cc([N+](=O)[O-])c1	-1	90*	?	/	-33	72*	/
COc1ccc(Cc2nnc(NC(=O)c3cc(OC)cc(OC)c3)s2)cc1	0	82*	-8	0	-4	76*	12*
CCCNC(=O)N1C[C@@H](O)COC[C@@H]2O[C@@H](CC(=O)N3CCCCC3)CC[C@H]21	/	/	-7	/	/	/	/
O=c1[nH]c(-[n+]2ccc3ccccc3c2)c(/C=N/N=C(\[O-])c2ccccc2)s1	5	84*	14	1	14	50*	20*
C[C@H](O)C#Cc1cnc2c(c1)C(=O)N([C@@H](C)CO)C[C@H](C)[C@H](CN(C)CC1CCCCC1)O2	/	/	-1	/	/	/	/
CCCc1cc(=O)n2[nH]c(-c3cccc(Br)c3)cc2n1	4	160*	52*	7	/	166*	35*
CO[C@@H]1CN(C)C(=O)c2cc(NC(C)=O)ccc2OC[C@H](C)N(C(=O)c2ccccc2F)C[C@@H]1C	/	/	-5	/	/	/	/
Cn1c(SCC(=O)N2CCN(c3ccccc3)CC2)nnc1-c1c[nH]c2ccccc12	-2	0	-2	2	/	/	/
C=CCNc1nc(N)c([N+](=O)[O-])c(Nc2ccccc2OC)n1	4	116*	-2	-1	5	123*	21*
O=C(N[C@@H]1CC[C@@H](CCn2cc(-c3ccccc3)nn2)O[C@@H]1CO)c1ccccc1F	/	/	-9	/	/	/	/
Nc1c(C(=O)c2ccccc2)oc2ccc(Br)cc12	4	79*	72*	11	62	120*	12*
C[C@H](CO)N1C[C@H](C)[C@H](CN(C)S(=O)(=O)c2ccc3c(c2)OCCCO3)OCc2cn(nn2)CCCC1=O	/	/	12	/	/	/	/
CO[C@@H]1CN(C)C(=O)c2ccc(NS(C)(=O)=O)cc2OC[C@H](C)N(CC2CCOCC2)C[C@H]1C	/	/	1	/	/	/	/
C/C(=N\NC(=O)c1c[nH]c2ccccc12)c1ccc(C)o1	0	82*	7	3	1	119*	17*
COC(=O)c1nn(-c2ccc3c(c2)OCO3)cc1O	0	8	/	/	44	/	/
COc1c2occc2c(OC)c2c(=O)cc(C)oc12	-1	104*	-4	-3	1	77*	13*
Fc1ccc(-c2nc3ccc(Cl)cn3c2Cc2ccccc2)cc1	2	/	13	4	/	/	/
O=C(N/N=C/c1ccc(-c2ccccc2[N+](=O)[O-])o1)c1cncc(Br)c1	1	83*	/	9	-8	76*	/
Cc1ccc(C2NC(=O)c3ccccc3N2)s1 (stereo unspecified)	7	100*	/	/	33	91*	19*
N/C(=N\OC(=O)C12CC3CC(CC(C3)C1)C2)c1ccccc1	2	4	-1	/	21	/	/
Cc1cccc(C(=O)NC(=S)NNC(=O)c2cccs2)c1	0	18	/	0	-1	/	/
SMILES	GAA850 FXN act	AHR act	esBAF inh	Wnt bcat act	MITF act	AHR act confirm	PXR act counter
CCSC1=N/C(=C\c2ccc3c(c2)OCO3)C(=O)S1	-1	1	1	/	-9	/	/
O=C(Nc1ccc(Cl)cn1)c1cccc(F)c1	-1	3	14	/	23	/	/
O=C(C[C@@H]1C=C[C@@H](NS(=O)(=O)c2ccc(F)cc2)[C@H](CO)O1)NCCN1CCCCC1	/	/	1	/	/	/	/
N/C(=N\OC(=O)COc1ccc(Cl)cc1Br)c1cccnc1	2	10	/	12	?	/	/
NCCCn1c(C(=O)c2ccc(Cl)cc2)c2ccc(C(F)(F)F)cc2[n+]1[O-]	2	100*	-5	-1	-22	104*	29*
NC1=NC(=Nc2ccc(Br)cc2)c2ccccc21	-2	88*	/	26	-19	13	15*
CCn1c(=O)c([N+](=O)[O-])c(NCCCn2ccnc2)c2ccccc21	0	101*	/	0	-6	93*	52*
C[C@@H]1CN([C@H](C)CO)C(=O)c2cc(NC(=O)CCC(F)(F)F)ccc2O[C@@H]1CN(C)C	/	/	-2	/	/	/	/
CCOC(=O)c1oc2ccccc2c1NC(=O)COC	2	89*	-5	/	3	104*	15*
COc1ccc(NC(=O)N(C)C[C@@H]2Oc3ccc(N(C)C)cc3C(=O)N([C@@H](C)CO)C[C@@H]2C)cc1	/	/	2	/	/	/	/
CC(C)c1ccc(CC(NC(=O)c2ccccc2)C(=O)NCC(=O)O)cc1 (stereo unspecified)	2	2	/	0	-5	/	/
Cc1noc(C)c1S(=O)(=O)N(C)C[C@H]1Oc2ccc(NC(=O)C3CCCCC3)cc2CC(=O)N([C@@H](C)CO)C[C@H]1C	/	/	-3	/	/	/	/
C/C(=N\NC(=S)NC(C)C)c1ccc(-n2ccnc2)cc1	1	122*	-10	-1	-3	77*	14*
O=C(/C=C/c1ccccc1[N+](=O)[O-])Nc1cccnc1	1	145*	/	16	28	83*	33*
CC(C)C#Cc1ccc2c(c1)O[C@@H](CN(C)CC1CCOCC1)[C@@H](C)CN([C@@H](C)CO)S2(=O)=O	/	/	-3	/	/	/	/
OCC1OC(Oc2c[nH]c3ccccc23)C(O)C(O)C1O (stereo unspecified)	-1	84*	8	5	-19	26	8
CC(C)CC(=O)NC(=S)Nc1nc(-c2cccc3ccccc23)cs1	4	80*	-7	-2	-22	53*	29*
CN(C)C(=O)C[C@@H]1C=C[C@H](NC(=O)C2CC2)[C@H](CO)O1	/	/	-1	/	/	/	/
C[C@@H]1CCCCO[C@@H](CN(C)C(=O)Nc2ccc(F)cc2)[C@H](C)CN([C@@H](C)CO)C(=O)c2cc(NS(=O)(=O)c3ccc(F)cc3)ccc2O1	/	/	18	/	/	/	/
Cc1oc(C(C)(C)C)cc1C(=O)Nc1ccc2c(c1)OCO2	1	13	?	16	/	/	/
COc1cc(NC(=O)c2cccs2)c(OC)cc1NC(=O)c1ccco1	3	94*	/	3	1	117*	10*
O=C(N/N=C/c1cccc(O)c1)c1ccc(COc2ccc3c(c2)CCC3)o1	0	118*	52*	/	26	64*	19*
